Only some compounds are listed: those with a hit (about 1.7% of all), similar ones and a draw of the others.
PTHR1 ag: qHTS for PTHR1 Agonists: Primary Screen; Parathyroid hormone/parathyroid hormone-related peptide receptor (Homo sapiens), Q03431; HEK293 GP2 PTHR1 cells, GloSensor cAMP luminescence, 1 h; Potency, µM (highest dose often 115 µM), inactives show at the top dose activation, most hits filed as activators; actives 0.075% (n = 410,000); note: nearly all actives have a fitted effect of over 55% in size
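HEK-293-derived GP2 cells expressing PTHR1 and a GloSensor cAMP reporter, 3,000/well, plated overnight, given luciferin plus IBMX (each 0.5 mM as added) for 1 h at 37 °C, then compound for 1 h at 37 °C. Luminescence was read after 15 min at room temperature.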
GLP-1R agonist: qHTS of GLP-1 Receptor Agonists; Potency, µM (top dose mostly 45.6 µM), for the others: at the highest dose activation, usual class: activators; actives 0.007% (n = 380,000); HEK293 GLP-1R CRE-luciferase, luminescence, 4-6 h; cells express a hypersensitive GLP-1R form; Glucagon-like peptide 1 receptor (Homo sapiens), P43220; note: % of control where 0% means no effect
Target sequence (P43220 whole entry, looked up): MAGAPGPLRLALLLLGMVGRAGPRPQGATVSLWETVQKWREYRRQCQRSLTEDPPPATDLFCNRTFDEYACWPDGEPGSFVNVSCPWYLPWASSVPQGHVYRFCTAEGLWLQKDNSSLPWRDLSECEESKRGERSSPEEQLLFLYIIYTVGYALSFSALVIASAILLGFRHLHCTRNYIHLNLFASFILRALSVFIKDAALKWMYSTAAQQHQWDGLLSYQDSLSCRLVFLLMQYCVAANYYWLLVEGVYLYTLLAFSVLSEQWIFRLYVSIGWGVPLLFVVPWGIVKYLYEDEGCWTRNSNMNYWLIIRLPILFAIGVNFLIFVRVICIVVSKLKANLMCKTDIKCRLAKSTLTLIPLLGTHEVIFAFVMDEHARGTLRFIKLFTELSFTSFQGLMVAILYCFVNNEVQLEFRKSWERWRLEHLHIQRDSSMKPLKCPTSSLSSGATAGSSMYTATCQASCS
GLP1R inv ag: qHTS of GLP-1 Receptor Inverse Agonists (Inhibition Mode); Potency, µM (titrated, usually from 38.3 µM), inactives show at the top dose activity change, negative = inhibition, usual class: inhibitors; Glucagon-like peptide 1 receptor (Homo sapiens), P43220; HEK293 GLP-1R CRE-luciferase, luminescence, 24 h; GLP-1R form is constitutively active; actives 1.6% (n = 410,000); note: % is set by controls: 0 for no effect and ±100 for the full control effect; nearly all actives have a fitted effect of over 55% in size
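Constitutively active GLP-1R drives a cAMP-responsive luciferase in stably transfected HEK293 cells; test compounds are added after overnight (12 h) attachment and left 24 hr, and signal loss in luminescence marks inhibition.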
HEK293 tox: qHTS of GLP-1 Receptor Inverse Agonists: Cytotox Screen | HEK293 cAMP-luciferase reporter cells, luminescence, 24 h | Potency, µM (titrated, usually from 38.3 µM), without a hit: at the top dose activity change, negative = inhibition, usual class: inhibitors | actives 0.13% (n = 410,000) | AID 624418, 2012;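 note: loss of luciferase light is scored as toxicity; % is set by controls: 0 for no effect and ±100 for the full control effect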
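MLSMR compounds, 24 hr on cells at 37 deg C/5% CO2; luminescence after luciferase reagent (12 min RT). Inhibition counted as the undesired cytotoxic outcome.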
Starred values were filed as active, the others as inactive; i = inactive; ? = inconclusive; / = not tested or not shown; [ ] = remark or other dose. Calls come from the whole dose curve; as a rule, active = well fitted curve in the direction sought with a large enough effect; inconclusive = small, poorly fitted or top-dose-only effect, or another doubt; inactive = no such curve, though single readings can be large; an effect the other way counts as inactive or inconclusive. Potency is the fitted concentration of half-maximal effect.

SMILES | PTHR1 ag | GLP-1R agonist | GLP1R inv ag | HEK293 tox
O=c1ccc(N=Nc2ccccc2)ccc1O | -64% | 2% | ? | 11µM*
CC(C)Cc1nc(SCC(=O)N2CCCCC2)c2c(=O)n(C)c(=O)n(C)c2n1 | -13% | 0% | 10µM* | -25%
COc1ccc(NC(=O)Cn2nc(C)c3nn(-c4ccc(Cl)cc4)c(C)c3c2=O)cc1 | i | / | 11% | -13%
Cc1c(C(=O)N2c3ccccc3Sc3ccccc32)cccc1[N+](=O)[O-] | i | 2% | 1.8µM* | ?
Cc1ccc(CNCC(O)(c2ccccc2)c2ccccc2)cc1 | -12% | -3% | ? | 2%
CCC(=O)NC(c1ccc(OC)cc1)c1c(O)ccc2ccccc12 (configuration not stated) | -8% | -5% | 3.5µM* | -28%
COc1ccc(CNc2nc3ccccc3n2CCN2CCCCC2)cc1 | -26% | 14% | 10µM* | ?
CC(=O)Oc1c(-c2ccc(Br)o2)oc2ccccc2c1=O | -23% | 0% | 5.6µM* | i
O=c1[nH]c(-c2ccc(O)cc2)nc2scc(-c3cccs3)c12 | i | 9% | 37% | 3%
Cc1ccc(NC(=O)NC2CCCc3ccccc32)cc1 (configuration not stated) | i | 4% | ? | -6%
CC(OCC(O)CN(C)Cc1nc2ccccc2c(=O)[nH]1)c1ccc(Cl)cc1 (configuration not stated) | -33% | 23% | 10µM* | -27%
Cc1ccc(NC(=O)Cn2c(=O)n(CC(=O)NCCc3ccccc3)c(=O)c3ccccc32)cc1C | i | 1% | -14% | -6%
O=c1c2ccccc2sn1-c1ccccc1F | -32% | -5% | 14µM* | 10µM*
CCCOC(=O)c1ccc(Oc2cn[nH]c2-c2ccc(OCC)cc2O)cc1 | -10%[57.5 µM] | -26% | 10µM* | ?
CC(=O)c1ccc(OCC(O)CN(C)CCOc2ccc(Br)cc2)cc1 (configuration not stated) | -18% | 0% | 10µM* | 10%
COc1cc(NC(=O)CN2C(=O)C(c3ccc(C)cc3)=NC23CCCCCC3)cc(OC)c1 | i | / | 5% | -1%
NC(N)=N/N=C/c1ccc(OCc2ccccc2Cl)cc1 | 19%[57.5 µM] | -23% | 11µM* | ?
Cc1cc(C)cc(-n2ccnc2SCC(=O)Nc2ccc(C)c(Cl)c2)c1 | i | -1% | 8.9µM* | 1%
Cc1cc(C)nc(SCC(=O)NC(=O)c2ccccc2O)n1 | -18% | 7% | 6% | 5%
CCc1ccccc1NC(=O)Cn1cc(S(=O)(=O)N2CCCC2)c(S(=O)(=O)N2CCCC2)c1 | i | / | 11% | -6%
Cc1nc2c(-c3ccccc3)c(C)[nH]n2c(=O)c1Cc1ccc(C(C)C)cc1 | -24% | / | -30% | -6%
O=C(Nc1ccc(C(=O)N2CCN(c3ccc(Cl)cc3)CC2)cc1)c1nsc2ccccc12 | -91% | / | 6.3µM* | -4%
FC(F)(F)c1cccc(CN2CCC(c3cc(-c4cccs4)n[nH]3)CC2)c1 | -10% | 14% | 6.3µM* | ?
CCCCC(=O)OC1CCC2C3CCc4cc(O)ccc4C3CC[C@]12C (some centres not stated) | / | 10% | / | /
Cc1ccc(NC(=O)C(c2ccccc2)C2CCCC2)cc1 (configuration not stated) | -6% | -3% | ? | -15%
SMILES | PTHR1 ag | GLP-1R agonist | GLP1R inv ag | HEK293 tox
COc1ccc(Cl)cc1NC(=O)CSc1nc(=O)n(CCN(C)C)c2c1CCCC2 | i | -1% | 11µM* | 0%
Cc1ccc(Cl)cc1N1CCN(C(=O)COc2ccc3c(c2)CCC3)CC1 | -28% | 20% | 10µM* | 3%
O=C(CSc1nc(-c2cccc(Cl)c2)nc2cc(=O)[nH]n12)Nc1ccccc1 | -33% | / | 0% | 4%
CC(=O)Nc1ccc(-c2nnc3n(CC(C)C)c(=O)c4ccccc4n23)cc1 | i | / | 6% | 1%
CCOC(=O)c1ccc(NC(=O)c2oc(=O)c3ccccc3c2-c2ccccc2)cc1 | -17% | / | 7% | -13%
Cc1cc(C)cc(NC(=O)Nc2cc(-c3ccccc3)nn2C)c1 | -7% | 22% | 8.9µM* | -15%
Cc1cc(C(=O)COC(=O)c2ccc[nH]c2=O)c(C)n1-c1ccccc1F | -46% | -6% | -22% | 6%
CC(Cc1cccs1)NC(=O)Nc1ccc(F)cc1 (configuration not stated) | i | 12% | ? | 1%
Cc1nc(N2CCCCC2)c2c(C)c(C(=O)Nc3ccc4c(c3)OCCO4)sc2n1 | -29% | -1% | 5.6µM* | -23%
COc1ccc(C(=O)C(CCCCC(CN(C)C)C(=O)c2ccc(OC)cc2)CN(C)C)cc1 (configuration not stated) | i | 17% | 0% | ?
CC(C)CCNC(=O)c1onc(CSc2ccc(Cl)cc2)c1C(=O)NCCC(C)C | i | 4% | 10µM* | 2%
Cc1cc(N2CCN(C)CC2)nc2ccc(NC(=O)Nc3ccccc3)cc12 | i | / | ? | -3%
CCOc1ncccc1C(=O)N1CCN(c2cc(Cl)ccc2C)CC1 | -4% | ? | 1µM* | -11%
C=C(C)CNC(=S)N/N=C/c1ccco1 | -8% | 8% | 4.5µM* | ?
NC(=S)NNc1cccc(Cl)c1 | i | 1% | 1% | -6%
Cc1cc([N+](=O)[O-])ccc1NC(=S)NC(=O)C(c1ccccc1)c1ccccc1 | -6% | -5% | 10µM* | ?
N#C/C(=C/c1ccc(Sc2nc3ccccc3[nH]2)o1)c1cccc(Br)c1 | -22% | -5% | 10µM* | 61%
CC(C)N=C(NS(=O)(=O)c1ccccc1)C(Cl)(Cl)Cl | -17% | -7% | 4µM* | ?
COc1ccc(CNC(=O)N2CCc3nc(Nc4cc(OC)c(OC)c(OC)c4)ncc3C2)cc1 | -25% | 1% | -13% | -15%
CCN(CC)c1ccc(/C=N/NC(=O)c2ccoc2C)c(O)c1 | i | -3% | 3.5µM* | 51%

Screens: PubChem, National Center for Advancing Translational Sciences (NCATS)
